Inconclusive results are not listed. A call without a number means that no potency is given here. Calls of active or inactive are those of the source. Unless noted, calls follow the shape of the dose curve; as a rule, active = well fitted inhibition curve with a large enough effect; inconclusive = small, poorly fitted or top-dose-only effect; inactive = flat fitted curve, though single readings scatter.
The molecules below were run against T1, Tyrosine-protein phosphatase non-receptor type substrate 1 (Homo sapiens) + Leukocyte surface antigen CD47 (Homo sapiens) (UniProt P78324+Q08722) (assay: CD47-SIRPalpha protein protein interaction - HTRF assay qHTS validation (AID 1347058; active = well fitted curve in the direction sought with a large enough effect in the signal ratio, not every such curve was filed as active; the % refers to the signal ratio)). Settings: TR-FRET HTRF CD47-His / biotin-SIRPalpha binding, ratio 665/615; series mostly up to 38.3 µM.
How it was run: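 Soluble extracellular domains (6His-CD47, Avi-tag-biotinylated SIRPalpha) in PBS pH 7.4 with 0.05% IGEPAL CA-630. Compounds were preincubated 30 min at RT with CD47 and anti-His-Eu, then SIRPalpha and SAV-XL665 were added. TR-FRET 665/615 ratio.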

T1 sequence (P78324 whole entry, looked up, the tested form may be a part): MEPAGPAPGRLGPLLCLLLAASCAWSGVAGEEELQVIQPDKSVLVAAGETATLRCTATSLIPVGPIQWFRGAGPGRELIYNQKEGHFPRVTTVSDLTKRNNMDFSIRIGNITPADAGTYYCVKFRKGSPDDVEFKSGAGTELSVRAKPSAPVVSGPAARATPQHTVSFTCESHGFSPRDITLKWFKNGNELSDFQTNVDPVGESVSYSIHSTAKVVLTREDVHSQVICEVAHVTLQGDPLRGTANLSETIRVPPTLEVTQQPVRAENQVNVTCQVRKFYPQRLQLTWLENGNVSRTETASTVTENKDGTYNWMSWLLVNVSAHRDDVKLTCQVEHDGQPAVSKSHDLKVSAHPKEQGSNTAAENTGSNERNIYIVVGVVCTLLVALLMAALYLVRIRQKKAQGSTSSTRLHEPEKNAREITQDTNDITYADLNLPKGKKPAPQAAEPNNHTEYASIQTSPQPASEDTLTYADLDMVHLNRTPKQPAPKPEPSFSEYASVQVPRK
T1 sequence (Q08722 whole entry, looked up, the tested form may be a part): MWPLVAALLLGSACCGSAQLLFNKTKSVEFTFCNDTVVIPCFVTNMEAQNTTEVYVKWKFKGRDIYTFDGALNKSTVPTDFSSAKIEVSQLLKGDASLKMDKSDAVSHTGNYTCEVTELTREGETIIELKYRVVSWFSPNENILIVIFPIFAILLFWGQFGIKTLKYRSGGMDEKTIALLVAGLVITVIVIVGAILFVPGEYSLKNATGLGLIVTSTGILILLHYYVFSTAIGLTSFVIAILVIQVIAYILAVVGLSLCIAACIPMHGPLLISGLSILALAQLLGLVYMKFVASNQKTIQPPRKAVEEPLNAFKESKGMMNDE

Structure (SMILES)	outcome
Cc1ccc(/C(=C\CN2CCCC2)c2ccccn2)cc1	inactive
C[N+](C)(C)CCCCCCCCCC[N+](C)(C)C	inactive
CC[N+](C)(C)c1cccc(O)c1	inactive
CC(N=C(NC#N)Nc1ccncc1)C(C)(C)C (stereo unspecified)	inactive
O=C(CCNNC(=O)c1ccncc1)NCc1ccccc1	inactive
CCCN(CCC)CCc1cccc2c1CC(=O)N2	inactive
CCCCNc1c(C(=O)OCC)c(C)nc2c1cnn2CC	inactive
COCC(=O)O[C@]1(CCN(C)CCCc2nc3ccccc3[nH]2)CCc2cc(F)ccc2[C@@H]1C(C)C	inactive
Nc1ncn([C@@H]2O[C@H](CO)[C@@H](O)[C@H]2O)c(=O)n1	inactive
CCN(CC)CC(=O)Nc1c(C)cccc1C	inactive
CCN(CC)CCCN(c1ccccc1)C1Cc2ccccc2C1	inactive
CN=C(NC#N)NCCSCc1nc[nH]c1C	inactive
COc1ccc(CCN(C)CCCC(C#N)(c2cc(OC)c(OC)c(OC)c2)C(C)C)cc1OC (stereo unspecified)	inactive
O=c1[nH]c(=O)n([C@H]2C[C@H](O)[C@@H](CO)O2)cc1Br	inactive
c1ccc2c(c1)CCCC2C1=NCCN1 (stereo unspecified)	inactive
C[C@]12CCC(=O)C=C1CC[C@@H]1[C@@H]2CC[C@@]2(C)[C@H]1CC[C@]2(O)C(=O)CO	inactive
C[C@]12CC[C@@H]3c4ccc(O)cc4C[C@@H](CCCCCCCCCS(=O)CCCC(F)(F)C(F)(F)F)[C@H]3[C@@H]1CC[C@@H]2O (stereo partly specified)	inactive
CCCCCCCC/C=C\CCCCCCCC(=O)NCc1ccc(O)c(OC)c1	inactive
CC(C)[N+](C)(CCOC(=O)C1c2ccccc2Oc2ccccc21)C(C)C	inactive
CN(C)CCCN1c2ccccc2Sc2ccccc21	inactive
NC1=NCC2c3ccccc3Cc3ccccc3N12 (stereo unspecified)	inactive
Cc1nc2c([nH]1)c(=O)n(C)c(=O)n2Cc1ccco1	inactive
O=C(O)CCCCCCCC(=O)O	inactive
OCCN1CCN(CCCN2c3ccccc3C=Cc3ccccc32)CC1	inactive
NC(N)=NC(=O)Cc1c(Cl)cccc1Cl	inactive
CC(=O)Nc1nnc(S(N)(=O)=O)s1	inactive
Fc1ccc(C(c2ccc(F)cc2)N2CCN(C/C=C/c3ccccc3)CC2)cc1	inactive
CC(=O)OCC1=C(C(=O)O)N2C(=O)[C@@H](NC(=O)Cc3cccs3)[C@H]2SC1	inactive
Cc1ccc(S(=O)(=O)NC(=O)NN2CCCCCC2)cc1	inactive
NC/C=C/C(=O)O	inactive

What follows are molecules tested against T1, Tyrosine-protein phosphatase non-receptor type substrate 1 (Homo sapiens) + Leukocyte surface antigen CD47 (Homo sapiens) (assay: CD47-SIRPalpha protein protein interaction - Alpha assay qHTS validation (AID 1347059;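 also: bead proximity luminescence from CD47 binding SIRPalpha after compound preincubation with SIRPalpha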)). Settings: AlphaScreen CD47-His/biotin-SIRPalpha binding, LOPAC; series mostly up to 38.3 µM.
How it was run: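 SIRPalpha-biotin 25 nM + cpd, 30 min RT, dark; add CD47-His 12.5 nM, 30 min; add Ni-NTA/SAV beads 10 ug/mL, 30 min; AlphaScreen. Buffer PBS pH 7.4 + 0.05% IGEPAL CA-630. Non-biotinylated SIRPalpha as control inhibitor.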

Structure (SMILES)	Potency
Cc1ccc(/C(=C\CN2CCCC2)c2ccccn2)cc1	inactive
C[N+](C)(C)CCCCCCCCCC[N+](C)(C)C	inactive
CC[N+](C)(C)c1cccc(O)c1	inactive
CC(N=C(NC#N)Nc1ccncc1)C(C)(C)C (stereo unspecified)	inactive
CSc1ccc(C(=O)c2[nH]c(=O)[nH]c2C)cc1	inactive
O=C(CCNNC(=O)c1ccncc1)NCc1ccccc1	inactive
CCCN(CCC)CCc1cccc2c1CC(=O)N2	inactive
CCCCNc1c(C(=O)OCC)c(C)nc2c1cnn2CC	inactive
COCC(=O)O[C@]1(CCN(C)CCCc2nc3ccccc3[nH]2)CCc2cc(F)ccc2[C@@H]1C(C)C	inactive
Nc1ncn([C@@H]2O[C@H](CO)[C@@H](O)[C@H]2O)c(=O)n1	inactive
CCN(CC)CC(=O)Nc1c(C)cccc1C	inactive
CCN(CC)CCCN(c1ccccc1)C1Cc2ccccc2C1	inactive
CN=C(NC#N)NCCSCc1nc[nH]c1C	inactive
COc1ccc(CCN(C)CCCC(C#N)(c2cc(OC)c(OC)c(OC)c2)C(C)C)cc1OC (stereo unspecified)	inactive
O=c1[nH]c(=O)n([C@H]2C[C@H](O)[C@@H](CO)O2)cc1Br	inactive
C[C@]12CCC(=O)C=C1CC[C@@H]1[C@@H]2CC[C@@]2(C)[C@H]1CC[C@]2(O)C(=O)CO	inactive

Structure (SMILES)	Potency
C[C@]12CC[C@@H]3c4ccc(O)cc4C[C@@H](CCCCCCCCCS(=O)CCCC(F)(F)C(F)(F)F)[C@H]3[C@@H]1CC[C@@H]2O (stereo partly specified)	inactive
CCCCCCCC/C=C\CCCCCCCC(=O)NCc1ccc(O)c(OC)c1	inactive
CC(C)[N+](C)(CCOC(=O)C1c2ccccc2Oc2ccccc21)C(C)C	inactive
CN(C)CCCN1c2ccccc2Sc2ccccc21	inactive
NC1=NCC2c3ccccc3Cc3ccccc3N12 (stereo unspecified)	inactive
Cc1nc2c([nH]1)c(=O)n(C)c(=O)n2Cc1ccco1	inactive
O=C(O)CCCCCCCC(=O)O	inactive
OCCN1CCN(CCCN2c3ccccc3C=Cc3ccccc32)CC1	inactive
CC(C)(C)NCC(O)c1cc(O)cc(O)c1 (stereo unspecified)	inactive
NC(N)=NC(=O)Cc1c(Cl)cccc1Cl	inactive
CC(=O)Nc1nnc(S(N)(=O)=O)s1	inactive
Fc1ccc(C(c2ccc(F)cc2)N2CCN(C/C=C/c3ccccc3)CC2)cc1	inactive
CC(=O)OCC1=C(C(=O)O)N2C(=O)[C@@H](NC(=O)Cc3cccs3)[C@H]2SC1	inactive
Cc1ccc(S(=O)(=O)NC(=O)NN2CCCCCC2)cc1	inactive
NC/C=C/C(=O)O	inactive

— PubChem BioAssay (NCATS)
